# Assay results as given in the supplement of paper PMC11417369.
# Whole data set: some 25,000 sequences, median “ln(normalized median fluorescence intensity)” near 9.7, cut for the highest 2% near 11. What follows is part of a selection rich in the highest values, with near analogues and random picks from the rest.
# System: PfAP2-HC AP2 domain (GST-tagged)
# Experiment: gcPBM binding intensity (ln(normalized median fluorescence intensity)); higher = stronger DNA binding
# In short: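 Using an Agilent 4 × 180k array, primer-extended double-stranded 36-bp intergenic genomic probes and negative controls were exposed for 1 h to GST-fused P. falciparum DNA-binding domains expressed in E. coli. Binding was carried out in 1× PBS with 1% milk, 0.2 mg/ml BSA, 0.5% salmon testes DNA and 0.03% Triton X-100, and protein was detected with Alexa488 anti-GST antibody and a 488 nm scan. Binding intensity is the highest Masliner-normalised natural-log median intensity across replicate spots of either probe orientation.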
row,Sequence,gcPBM binding intensity (ln)
1,TGGCAAAATAGGCACACACACATATACATATATATT [CACACA_site1059],10.3
2,AAATATAAAGTGCACACACACAAAAAAAGAAAAAAA [CACACA_site6452],10.2
3,ATATAGAAAATGCATACACACTTTATATATATATTT [CACACA_site4658],9.9
4,ATTAATATATTTACCACACACCCATTTCGATTTTAT [CACACA_site3605],10.3
5,AAATTATATACCACAGTGCAAAAGGCAGGTATACGT,9.91
6,ATACATCAAGGACACACACACACACCCACACCCACA [CACACA_site8013],11.1
7,GATGAATAAATCAAAGCACACATACACCCACATATA [CACACA_site7986],11.2
8,TACATACATACATACACACACACATATATATACATA [CACACA_site853],11
9,AAAAAAACACACACATATATATATATATATATATAT [GTGCAC_negctrl_site498],10.3
10,TTTTAAAGAAAATATTTTATCATTATTTTTTGTACT [CACACA_negctrl_site1648],9.57
11,TAACCATACATACATACACACACACCCACATATATA [CACACA_site8951],10.3
12,ACAATATGCAAAAAGTGTACACATTCATTTATATAA [XGTACX_site1061],10.1
13,AATATAAATAAAAACACACACACACCCATATATATA [CACACA_site2267],11.3
14,TCAAAGCACACATACACACACATATAGATTTATATA [CACACA_site6272],10.2
15,AGAGCATAATAAAACACACACATACATACCTATATA [CACACA_site6566],10.9
16,CACCCACCCAGACACACACACACACCCCCACCCATA [CACACA_site367],11.6
17,CATATACGCAAACACACACACATATATATATATATA [CACACA_site501],11.6
18,AAGTTAGTATTCTGCTGTACTTCTATATATAAGTGT [XGTACX_site7678],9.61
19,TTTTTTTTTTTTCTGTGTACATATATAATATATATA [XGTACX_site1592],9.7
20,TACAAACAAACACATAGCAATATATGTTATCAAAAA [XGTACX_negctrl_site1],9.81
21,TGATAATAAGCATACACACACACACTAAAAAAAAAA [CACACA_site6478],10.9
22,AAACAAAAAAAATAAGCACACATATATATATATATA [CACACA_site8173],9.7
23,ATAGACAGCGCACAAACACACAAACACGCACGCACA [CACACA_site6349],10.2
24,TATACAGATAAATACACACACACATATATATATATA [CACACA_site4845],11.2
25,AAAATCACAAGACACACACACACAAAAAAAAAAAAA [CACACA_site6791],11.5

row,Sequence,gcPBM binding intensity (ln)
1,AATATTCGTAATTGATGTACTTGTAATTCATACATT [XGTACX_site8314],9.67
2,TATTTTTTGAAAAGTTCACACATCCAACTCGAGTTG [CACACA_site4412],9.62
3,ATACTAAAGAAACACACACACATATATATATAGAAT [CACACA_site100],10.9
4,TACACAAGAAAATTCACACACACACCCATATATATA [CACACA_site3879],10.7
5,CGAAAGAAAAAAAGCACACACAGTTTTGAGCAATGA [CACACA_site2109],10.1
6,TCATTCATAAAAATAACACACAAAAAAAAAAAAAAA [CACACA_site1800],9.62
7,TCATTTCACAGACACACACACACAATATATTTCCTT [CACACA_site9295],10.8
8,AGCAGACACCAACACACACACATATATATATATATA [CACACA_site337],10.5
9,TATAAAAATAAGCACACACACAAATATAGATTTATT [CACACA_site6558],11.3
10,ATAGAATAAATTTTGTCATTTATTCCTTATATATAA [GTGCAC_negctrl_site227],9.56
11,GATAATTACGGACACACACACACACGCACAACTAAA [CACACA_site7254],10.7
12,ATATTTACCATTGTATGTACATATATAAAATATATC [XGTACX_site3237],9.69
13,AATAGAATAATCCTTACACACACACCCACACGAATA [CACACA_site8053],10.4
14,AAAATACAGAAACACACACACACACCCATATATATA [CACACA_site3559],10.7
15,TGCATATACTCAAGCACACATATATATATATATATA [CACACA_site4733],9.71
16,AAATAAATTAAAATAAATTAAATTAAATTAGCATTA [GTGCAC_negctrl_site531],9.52
17,AAAAAAAAAAGACACACACACATAGACCTCCAATAG [CACACA_site7646],10.5
18,AATACATATAAAAGTACACACACACCCATATATATA [CACACA_site8220],10.5
19,TTTTAAGAAAAAAAATGTACACATGAAAATAGTGAA [XGTACX_site5898],9.5
20,ACCTATTTCAAACACACACACACACTAGCAAACATA [CACACA_site4695],10.9
21,TATTGTTGTTCATGTACACACTATAATAAAAGCAAT [CACACA_site6148],9.62
22,AAAAAAAAAAAATACACACAAACACAAATTAAATAA [CACACA_site3809],10.3
23,ATCTTGAAGATTATTTGTACACAAAAGTTAAAATAT [XGTACX_site242],9.47
24,ATTTATTTATGTATTTGTACGTATATATTTATGCAT [XGTACX_site5218],9.83
25,TCTTACAAAAAACAAACAGAGAAAAATATAAGGAAA [XGTACX_negctrl_site520],9.61

row,Sequence,gcPBM binding intensity (ln)
1,GTATCAAAAGAATACACACACACATACATATATATA [CACACA_site3796],11.3
2,TATAAGAGAATATATACACACAAAAATAAATACAGT [CACACA_site5000],10.9
3,TATATAAAGAAACACACACACACCTTATAATTATTA [CACACA_site4062],11.2
4,TAATAAATCAAATGCACACACACAAAAAAAAAAAAA [CACACA_site161],10.3
5,AATACACGCAGACACACACACACACGCACATATATA [CACACA_site6447],10.8
6,TATATTATTTATTAGACACACATTATTAATATATTT [CACACA_site1078],9.79
7,TTAACAAAGAAACACACACACACACCCAAAAAAAAA [CACACA_site516],10.6
8,TATATATATATATATATATATATTTTTATTATATAT [XGTACX_negctrl_site89],9.89
9,AAAAAATACAAACACACACACACACCCATATATATA [CACACA_site3560],11
10,AAATTGAGACAACAGGTGCATATAAATATACAGTGT [GTGCAC_site9634],9.79
11,CTAAGAAAAAATAAAGCACACAAATATTTTAAAAAC [CACACA_site9094],9.93
12,AATATAAACAAACACACACACATATATATATATATT [CACACA_site5592],10.3
13,TCATTTCACAGACACACACACACAAGATATTTCCTT [CACACA_site7774],11.1
14,AGTATACACAGACACACACACACATATATATATATA [CACACA_site8510],10.9
15,AATATTGTATATAATAAACACACAATATTAAAAATA [CACACA_site8262],10.1
16,TATTTTTATTTTCCTTCACACATTTTTTATATTTTT [CACACA_site5830],9.83
17,ATATATATTTTATTATGTACATATAAATATTACACA [XGTACX_site4062],9.57
18,AAAATAAAATAAAACACAAAAAAATAAAACAAAATA [CACACA_negctrl_site16],9.78
19,GTATATATTTAAACACGTACACAAAACCCAAAAAAT [XGTACX_site8110],9.95
20,CAAATACAGAAACACACACACATATACATATATATA [CACACA_site3498],10.4
21,ATCAAATAATAGCAAACACACAAAAAATAAAAAAAA [CACACA_site4146],9.93
22,TTTCTTTTTTTTTTTTTTTCTTTTTTTTTTTTTTTC [CACACA_negctrl_site1025],9.2
23,AAAACACGCGGACACACACACACACGCCCACATATA [CACACA_site7105],10.6
24,GGTTCATAATATGGTTGTACATAAATATATATATAT [XGTACX_site7583],9.86
25,TATAAAAAAATAATAAAATAATAAAATATATAAATA [TGCATGCA_negctrl_site394],9.6

row,Sequence,gcPBM binding intensity (ln)
1,ATAATAAAAAAAAATGCACACATATATATATATATA [CACACA_site8766],9.8
2,AAAATACACAACATATATATATATATATATATATAT [XGTACX_negctrl_site21],9.62
3,AAAATCTATATTAACACACACACAAAAAAAAAAAAA [CACACA_site6738],10.6
4,AACACATACAAACACACACACAAAAAAAAAAAAAAA [CACACA_site393],10.4
5,CATAAAAATTGAAGCACACACACAAAAGAAATACAA [CACACA_site1112],10.7
6,ATATTCATTAACCACACACACAAAAAAAATAAAATT [CACACA_site3801],10.2
7,TGGGATAGATCATTTACACACACAAAAAAAAAAAAA [CACACA_site2140],9.89
8,AAAGAAGGTAAACACACACACACACCGACAAAAAAA [CACACA_site9255],11.5
9,TATAGAAGCGTTCACACACACACATACATACCCATA [CACACA_site4915],11.1
10,AACACCCATGGACACACACACATATATATATATATA [CACACA_site5809],10.4
11,AATGATCAGATATACACACACACAAAAAAAAAAAAA [CACACA_site7806],10.4
12,GTATCTCATTATTCGTGTACTAAACACATAAAAATA [XGTACX_site2262],9.58
13,AAATTGTCAAAACACGCACACACATATACATAATAA [CACACA_site1743],10.9
14,AAGAAAAAAAAAAAAACACACATATATATATATATA [CACACA_site2027],10.2
15,GCTTTTGTCATGTGCACACACGTATATATTATATAT [CACACA_site6146],10.9
16,CAAAAAAATGTGAAGGCATGCAAATATGTAAAATAA [TGCATGCA_site921],10.9
17,TAATTAAAATTATTTATAAATTAGTATATTTCTATA [CACACA_negctrl_site663],9.42
18,TCCCAATTTATTATGTGTACTTATTATATACATATA [XGTACX_site4033],9.72
19,GGCATACACAGACACACACACACACCCACATATATA [CACACA_site591],11.2
20,TAGATACATAAAAGTGGTACATATATATATATATAT [XGTACX_site6263],9.85
21,AAAAAAAAAAAACACACACACACACCCATATATAAA [CACACA_site1170],11.1
22,GAAAGAATAAAATTTACACACATATATAAATACATA [CACACA_site5273],9.87
23,AACTTGTATTTATACACACACACACTGTCTTTTTTT [CACACA_site7009],10.5
24,AAAAAAATAAAACACACACACAAAAAAATAAAAATA [CACACA_site465],10.8
